A selection: hits, their analogues and other compounds. The true share with any hit is near 3.7%.
BoNT F protease – blocks Botulinum neurotoxin F light chain protease. Multiplex microsphere protease cleavage assay, flow cytometry. inhibition, % at 10 µM. 0.22% of 360,000 active; in the data active = inhibition above about 35%, passing the limit was not always enough; inconclusive = no clear call, values can overlap the other calls; also: plate controls were buffer without enzyme for full effect and enzyme alone for no effect
Bead autofluor – counter-screen for toxin protease inhibitors: compound fluorescence. compound autofluorescence counterscreen, microsphere flow cytometry; stronger effect = higher value. AID 624483. fluorescence intensity (concentration not given with the values). 3.1% of 360,000 active; in the data active = fluorescence intensity above about 16000; inconclusive = no clear call, values can overlap the other calls
Anthrax LF inh2 – inhibitors of Bacillus anthracis lethal factor protease; P15917; multiplex microsphere protease cleavage assay, LF; inhibition, % at 10 µM; 0.12% of 360,000 active; AID 588501; also: plate controls were buffer without enzyme for full effect and enzyme alone for no effect
BoNT A protease – inhibitors of Botulinum neurotoxin A light chain protease; inhibition, % at 10 µM; AID 588499; 0.17% of 360,000 active; multiplex microsphere protease substrate cleavage, flow cytometry; also: plate controls were buffer without enzyme for full effect and enzyme alone for no effect
MazF activator – activators of E. coli MazEF toxin-antitoxin RNase. P0AE70. FAM/BHQ RNA-DNA oligo cleavage fluorescence, 5 h. activation, % at 20 µM. 0.32% of 350,000 active. AID 504720; in the data active = activation above about 50%
An asterisk follows results filed as active; ? = inconclusive; . = no result shown. Rule as the data show it, unless noted: active = inhibition above about 30%; inconclusive = no clear call, values can overlap the other calls; inactive = below that.

SMILES	BoNT F protease	Bead autofluor	Anthrax LF inh2	BoNT A protease	MazF activator
Clc1ccc(-c2nnc(-c3ccc(Br)o3)o2)c(Cl)c1	1.9	22190*	0.7	0.9	-5.1
CCCCn1c(CN2CCN(c3ccccc3)CC2)nc2c1c(=O)n(C)c(=O)n2C	7.4	5771	2.3	0.4	-4.7
CC(C)OC(=O)c1cccnc1N1CCN(c2ccc(F)cc2)CC1	-1.8	23861*	-2.6	-2.1	-19.1
CC(C)[C@H](NC(=O)NCCc1ccc(Cl)cc1)C(=O)O	-8.3	17382*	-2.8	?	-0.9
Cc1noc(C)c1CSc1nnc2ccccn12	0.8	19015*	-8.3	2.9	3.8
CCn1c(SCC(=O)Nc2ccccc2)nc2c(c1=O)SCC2	1.7	2849	-5.1	0.6	3.7
Cc1ccc(NC(=O)CSc2nnc(-c3ccc(S(=O)(=O)N4CCOCC4)cc3)n2C)cc1	1.8	19086*	-5.4	?	-1.1
O=C(Nc1nc(-c2ccccc2)cs1)C1CCCCN1S(=O)(=O)c1ccc(Cl)cc1 (stereo not drawn)	-4.6	16281*	-5.4	1.0	-11.5
Cc1noc(C)c1CSc1nnc(-c2ccccc2)n1N	-13.9	3531	-5.0	1.0	5.5
CN(CC(=O)Nc1cccnc1)S(=O)(=O)c1ccc(Br)cc1	-3.7	5458	1.6	0.3	3.7
COc1ccccc1N1CCN(C(=O)C(Cc2ccccc2)NC(=O)C2CCCCC2)CC1 (stereo not drawn)	-6.1	25307*	-1.6	-4.1	6.3
CCCCCCN1C=CC(=C/C=C(\C#N)C(=O)OCC)C=C1	-16.4	24837*	0.0	-10.3	-419.2
CC1=CCC(C(=O)O)(C(=O)N/N=C/c2cccs2)C(c2ccc(Cl)cc2)C1 (stereo not drawn)	0.2	19841*	-2.5	1.7	-0.9
Cc1cc(C)nc(Nc2n[nH]c(COc3ccc4ccccc4c3)n2)n1	-1.4	22079*	-0.9	1.1	35.4
Cc1ccc(S(=O)(=O)NCCC(=O)NC2CCCC2)cc1	1.7	20213*	0.7	?	0.7
CC(C)N(Cc1ccccc1)C(=O)CN1C(=O)COc2ccc(S(=O)(=O)N3CCCCCC3)cc21	-2.4	5747	-1.8	-1.8	3.1
Cn1c(=O)c2c(ncn2Cc2ccc(Cl)c(Cl)c2)n(C)c1=O	1.2	19612*	-8.2	?	-16.7
C/C(=N\NC(=O)c1nnn(-c2nonc2N)c1CSc1ccc(C)cc1)c1cccnc1	-1.4	3037	-1.1	0.2	4.0
Clc1ccc(-c2csc(N/N=C/c3cccnc3)n2)c(Cl)c1	-8.5	6647	-2.2	0.4	-4.5
Brc1c(CSc2nncn2-c2ccccc2)nc2sccn12	4.9	19506*	-5.5	3.2	3.8
CCCC(=O)NC(C)C(c1cccs1)N1CCN(C)CC1 (stereo not drawn)	3.0	10835	-5.7	0.5	-8.5
O=C(O)CC(C(=O)O)C(=Cc1ccccc1)c1ccccc1 (stereo not drawn)	-3.9	3729	4.8	-0.1	5.6
O=C(Nc1ccccc1N1CCCC1)c1ccc(Br)o1	5.5	8191	2.4	0.6	8.1
CSc1nc(-c2ccco2)nn1C(=O)c1cccs1	-5.4	3833	-1.4	-1.2	-5.8
COc1cccc(C2=NN(C(=O)C3CC3)C(O)(C(F)(F)F)C2)c1 (stereo not drawn)	-2.4	3818	-3.0	-0.1	-0.6
SMILES	BoNT F protease	Bead autofluor	Anthrax LF inh2	BoNT A protease	MazF activator
Cc1ccc(C(=O)NCc2ccc3c(c2)OCO3)cc1S(=O)(=O)N1CCOCC1	4.8	4270	-1.7	-0.5	3.6
c1ccc(N2CCN(c3cnccn3)CC2)nc1	-6.0	3091	-3.4	-0.3	-9.1
CC(C(=O)NC1=NCCS1)N1C(=O)c2ccccc2C1=O (stereo not drawn)	-7.3	23583*	-4.1	-1.9	5.0
COc1cc([N+](=O)[O-])cc(CN2CCCCC2)c1O	-3.7	16919*	-4.3	?	-3.5
CC1(C(=O)Nc2ccc(F)c(Cl)c2)Cc2c(-c3ccc(C(N)=O)cc3)ccnc2O1 (stereo not drawn)	1.1	2988	-3.1	-0.3	.
Nc1nonc1C(=O)OCC(=O)N1CCOCC1	-5.4	20876*	-7.0	?	7.3
COC(=O)C1=C(C)NC(C)=C(C(=O)OC)C1/C=C/c1ccccc1	-4.3	20052*	-1.9	-1.7	-5.0

Screening data: PubChem, several laboratories
